Results on 50 compounds are retold here after PubChem BioAssay AID595 (National Center for Advancing Translational Sciences (NCATS), 2007).

The structures appear in SMILES notation. In all, about 71,000 compounds went through this assay and about 310 (0.44%) were called active. Inconclusive results (about 5%) are left out. What follows is part of a selection rich in actives, with near analogues and random picks from the rest. Entries that show only a call come without a potency. A number with no mark means an inactive call. The call rests on the fitted dose curve; in most records, active means well fitted curve in either direction with a large enough effect; inconclusive means small, poorly fitted or top-dose-only effect, or another doubt; inactive means flat fitted curve, though single readings scatter.
Potency means the concentration at half of the fitted maximal effect.

This experiment relates to Hsp90 C-terminal peptide / TPR2A (Hop) interaction, human. Briefly: qHTS Assay for Disrupters of an Hsp90 Co-Chaperone Interaction. The conditions noted are these: AlphaScreen TPR2A-His6 binding biotin-Hsp90 C-terminal peptide; series mostly up to 57 µM. The source says:
NIH Chemical Genomics Center [NCGC]
NIH Molecular Libraries Screening Centers Network [MLSCN]
Hsp90 (heat shock protein 90) is the essential molecular chaperone and it accounts for 1-2% of all cytosolic proteins and is critical for the activity of diverse cellular proteins that are involved in a variety of cellular processes, including development, cell cycle, and steroid hormone signaling. Its client proteins include signaling kinases such as IGF1R, Akt, v-Src, Raf-1; regulators of cell survival such as Bcr-Abl; and transcription factors such as mutated p53, estrogen and progesterone receptors. Hsp90 has emerged as an important target for cancer treatment due to its essential role in maintaining transformation and regulating the function of oncogenic signaling proteins.
The in vivo function of Hsp90 is regulated by the binding and hydrolysis of ATP at its N-terminal. Geldanamycin binds to ATP site and inhibit Hsp90 function. Geldanamycin and its analogues are under clinical trials in cancer patients.
This domain contains the binding site for tetratricopeptide repeat (TPR) domains on HOP (Hsp Organizing Protein). TPR is a structural motif used by a significant number of cochaperones by which the in vivo function of Hsp90 is regulated. TPR2A on HOP binds specifically to MEEVD motif of the C-terminal of Hsp90.
A homogeneous AlphaScreen is developed to assess the interaction between TPR2A and MEEVD motif of the C-terminal of Hsp90 by using the isolated TPR2A domain and a synthesized 20mer Hsp90 C terminal peptide. AlphaScreen is two bead-based proximity-dependent chemical energy transfer luminescent assay platform. TPR2A-His-6 and biotinylated Hsp90 C terminal peptide will bring streptavidin donor beads and nickel chelate acceptor beads to a proximity range (less than 200 nm), and subsequently lead a chemical luminescent reaction upon exciting donor beads with 680 nm laser. Inhibition of TPR2A and MEEVD motif interaction by small molecules could attenuate or abolish this chemical luminescent reaction.
Counter screening: Biotinylated-His-6 (PerkinElmer) can be utilized as a counter screen, as it serves as a linker to bring streptavidin beads and nickel chelate beads together. The counter screen can exclude alpha screen platform false positives due to small molecules being metal chelators, biotin analogues and imidazole analogues, or due to interfering with oxygen release from donor beads. Such an assay should be utilized to qualify any activity observed in this screen.
NCGC Assay Protocol Summary:
The assay was performed on 1536-well white plate (untreated solid bottom). Liquids were dispensed by 1536-well plate washer (Kalypsys, San Diego, CA). Plates were read on EnVision (PerkinElmer, Boston, MA).TPR2A-His6 was produced using a bacteria expression system and purified using a well developed method (Ghosh et al., 2000). Hsp90 C terminal 20-mer peptide with or without an N-terminal biotin group are synthesized using automated solid phase synthesis by the Yale Keck facility. The composition of assay buffer was (in mM) 25 HEPES, 100 KCl, 2 MgCl2 and 2 DTT; 0.1% BSA and 0.01% Tween-20. TPR2A-His6 binding to biotin-Hsp90 will bring streptavidin donor beads and nickel chelate acceptor beads (PerkinElmer) together and can be measured by Alpha reading by EnVision (PerkinElmer). Free Hsp90 blocks biotin-Hsp90 binding to TPR2 and serves as a positive control in the current asssay.
The assay was performed at room temperature. All compounds were screened as titrations from […] to 46 uM final concentration. The assay was performed in 1536-well format plates (untreated white solid bottom, Corning Inc.) as follows:
Sequence,Parameter,Value,Description
1,Reagent,3 uL TPR2A-His6,Final concentration was 5nM
2,Compound,23 nL,Final titration was from 0.7 nM to 46 uM
3,Time,15 minutes,Room temperature
4,Reagent,1 uL biotin-Hsp90,With and without free Hsp90. Final concentration was 10 nM for biotin-Hsp90 and 10uM for free Hsp90.
5,Time,1 hour,Room temperature
[…]
(qHTS replaces the single test concentration by a dilution series.)
Regarding `CCOC(=O)CSc1nnc(CNc2ccc(F)cc2)o1`, the activity change, negative = inhibition result is “inactive”.

In the case of `Cc1ccc(CNC(=O)C2CC(=O)N(C3CCCCCCC3)C2)cc1` (stereo not given), the activity change, negative = inhibition entry is “inactive”.

In the case of `O/N=C1\CC2(Cc3nonc31)OCCO2`, the activity change, negative = inhibition entry is “inactive”.

For the compound `CCOC(=O)c1nc(N)sc1C(=O)OCC`, the activity change, negative = inhibition result is “inactive”.

For `COc1ccc(C(=O)N2CCC3(CC2)CCN(c2ccccn2)CC3)cc1`, the activity change, negative = inhibition entry is “inactive”.

`CN1CCN(S(=O)(=O)c2ccc(NC(=O)C3CCCO3)cc2)CC1` (stereo not given): the activity change, negative = inhibition result is “inactive”.

Take `COCCNc1ccnc(-c2cccc(NS(C)(=O)=O)c2)n1`: the activity change, negative = inhibition result is “inactive”.

Take `NS(=O)(=O)c1ccc(NS(=O)(=O)/C=C/c2ccccc2)cc1`: the activity change, negative = inhibition entry is “inactive”.

Consider `CCOC(=O)c1c(NC(=O)CSc2nnc(CN3CCOCC3)n2C)sc2c1CCCC2`, for which the activity change, negative = inhibition entry was “inactive”.

For the compound `Cc1nc2cnc(Oc3cccc(Cl)c3)nc2n(C2CC2)c1=O`, the activity change, negative = inhibition result is “inactive”.

Consider `O=C(Nn1cc(C(=O)N2CCN(c3ccccc3F)CC2)c2ccccc2c1=O)c1cnccn1`, for which the Potency is 3.98 µM (active).

With `Cc1ccc(S(=O)(=O)C(C#N)c2nc3ccccc3nc2N2CCCC2)cc1C` (stereo not given), the activity change, negative = inhibition entry is “inactive”.

For the compound `c1ccc2sc(SCCSc3nc4ccccc4s3)nc2c1`, the activity change, negative = inhibition was 2.87% [at 11 µM].

Consider `CN1CCN(c2ncc3nc(-c4ccc(Cl)cc4)c(=O)n(-c4ccccc4)c3n2)CC1`, for which the activity change, negative = inhibition entry was “inactive”.

On to `Cc1ccc(/C(=C/CN2CCCC2)c2ccccn2)cc1`, for which the activity change, negative = inhibition entry was “inactive”.

With `C[C@@H]1C[C@H]2[C@@H]3C[C@H](F)C4=CC(=O)C=C[C@@]4(C)[C@]3(F)[C@H](O)C[C@]2(C)[C@@]1(O)C(=O)CO`, the activity change, negative = inhibition entry was “inactive”.

As for `COC(=O)[C@H]1[C@H]2C[C@H]3c4[nH]c5ccccc5c4CCN3C[C@@H]2CC[C@@H]1O`, the activity change, negative = inhibition result is “inactive”.

Consider `CN1C(=O)C[C@H](c2ccccc2)C1=O`, for which the activity change, negative = inhibition was -0.092% [at 26 µM].

Regarding `O=C(CC(NS(=O)(=O)c1ccc(Cl)cc1)c1ccco1)NC1CCCC1` (stereo not given), the activity change, negative = inhibition entry was “inactive”.

For `COc1ccccc1CNc1ncncc1-c1cccc(NS(C)(=O)=O)c1`, the activity change, negative = inhibition result was “inactive”.

In the case of `CCOC(=O)C(CCOc1cccc(CC)c1)C(=O)OCC`, the Potency is 25.1 µM [activator] (active).

As to `O=C(Nc1cccc(F)c1)N1CCC2(CC1)CCN(S(=O)(=O)c1ccccc1)CC2`, the activity change, negative = inhibition entry was “inactive”.

In the case of `Oc1c(C(c2ccccn2)N2CCOCC2)ccc2cccnc12` (stereo not given), the Potency was 2 µM (active).

For `Nc1nc2c(ncn2[C@H]2CC[C@@H](CO)O2)c(=O)n1C(=O)c1ccccc1`, the activity change, negative = inhibition was -4.52% [at 11 µM].

As to `C=CC(=C)CCC=C(C)C`, the activity change, negative = inhibition result is “inactive”.

`CC(C)c1cc(CN(C)C)c(O)c(C(C)(C)C)c1`: the activity change, negative = inhibition is 1.81% [at 11 µM].

As to `Cc1cc(C)c2nc(N3CCCC3)c(C#N)cc2c1`, the activity change, negative = inhibition result was “inactive”.

Turning to `CC[C@]1(C)CC(=O)NC1=O`, the activity change, negative = inhibition entry is “inactive”.

`CN1CCN(S(=O)(=O)c2ccc3[nH]cc(C(=O)O)c(=O)c3c2)CC1`: the activity change, negative = inhibition entry is “inactive”.

`Cc1c(O)c(Br)c(C)c(O)c1Br` (tested in a mixture with another compound): the activity change, negative = inhibition is -3.86% [at 11 µM].

Turning to `CC/C=C/C/C=C/C/C=C/CCCCCCCC(=O)OCC`, the activity change, negative = inhibition result is “inactive”.

Regarding `COC(=O)c1c(NC(=O)CSc2nc3c(c(=O)n(C)c(=O)n3C)n2C(C)C)sc(C)c1C`, the activity change, negative = inhibition entry is “inactive”.

As to `Brc1cc(Br)c(Oc2cc(Br)c(Br)cc2Br)cc1Br`, the activity change, negative = inhibition entry was “inactive”.

Regarding `O=c1c(CCc2ccccc2)nc2cncnc2n1C1CC1`, the activity change, negative = inhibition entry was “inactive”.

Consider `COc1cc([C@H]2c3cc4c(cc3[C@@H](O[C@@H]3O[C@H]5CO[C@@H](C)O[C@]5(O)C[C@H]3O)[C@@H]3COC(=O)[C@H]23)OCO4)cc(OC)c1O`, for which the activity change, negative = inhibition result was “inactive”.

Turning to `O=C(O)[C@@H]1[C@@H](C(=O)O)[C@]23C[C@@]2(C(=O)O)[C@]2(C(=O)O)CCC3=C3CCCC312`, the activity change, negative = inhibition was 0.013% [at 11 µM].

As for `CCN(Cc1ccncc1)C(=O)[C@@H](CO)c1ccccc1`, the activity change, negative = inhibition entry was “inactive”.

In the case of `NCC(=O)[C@@H](O)[C@H](O)[C@H](O)CO`, the activity change, negative = inhibition was -1.57% [at 11 µM].

In the case of `Clc1ccc(Cc2nnc(-c3cccs3)o2)cc1`, the activity change, negative = inhibition entry was “inactive”.

Take `COc1ccc(NC(=O)N2CC3(CCN(C(=O)c4cccn4C)CC3)C2)cc1`: the activity change, negative = inhibition result was “inactive”.

For `C[C@]1(O)CC[C@H]2[C@H]3CC=C4N5CCN=C5CC[C@@]4(C)[C@H]3CC[C@@]21C`, the activity change, negative = inhibition was -4.96% [at 11 µM].

For the compound `Oc1cc2c(cc1O)CN(C(=S)NCCc1ccc(Cl)cc1)CCC2`, the activity change, negative = inhibition result is “inactive”.

Turning to `Cc1ccccc1N1CCN(S(=O)(=O)C[C@@]23CC[C@H](C[C@H]2NC(=O)[C@@H](N)CCS(C)(=O)=O)C3(C)C)CC1`, the activity change, negative = inhibition result was “inactive”.

For the compound `O=C(COc1ncnc2ccccc12)NC(=O)NCc1ccccc1`, the activity change, negative = inhibition entry was “inactive”.

Turning to `Cc1cccc(CNc2cc(-c3ccccc3Cl)ncn2)c1`, the activity change, negative = inhibition entry is “inactive”.

Turning to `CCn1ccnc1C[C@@H]1COc2ccccc2O1`, the activity change, negative = inhibition entry is “inactive”.

`COC(=O)C1(C)C=CCN1C(=O)c1ccccc1` (stereo not given): the activity change, negative = inhibition entry is “inactive”.

Consider `O=C(Nc1cccc(F)c1)N1CC2(CCN(C(=O)c3csnn3)CC2)C1`, for which the activity change, negative = inhibition result was “inactive”.

Take `COc1ccc(C(=O)N2CCC[C@@]3(CCN(C(=O)NC(C)C)C3)C2)cc1`: the activity change, negative = inhibition entry is “inactive”.

On to `Nc1ccccc1N`, for which the activity change, negative = inhibition result was “inactive”.
